Source: PubChem BioAssay (National Center for Advancing Translational Sciences (NCATS))
Compounds with a hit are over-represented: about 19% of the library has one in this group of screens.
TDP1 block – blocks human tyrosyl-DNA phosphodiesterase 1; Q9NUW8; recombinant TDP1, AlphaScreen DNA substrate cleavage; Potency, µM (titrated, usually from 130 µM), hits mostly inhibitors; 0.28% of 350,000 active; AID 485290; further: nearly all actives have a fitted effect of over 40% in size
Target sequence (Q9NUW8 whole entry, looked up): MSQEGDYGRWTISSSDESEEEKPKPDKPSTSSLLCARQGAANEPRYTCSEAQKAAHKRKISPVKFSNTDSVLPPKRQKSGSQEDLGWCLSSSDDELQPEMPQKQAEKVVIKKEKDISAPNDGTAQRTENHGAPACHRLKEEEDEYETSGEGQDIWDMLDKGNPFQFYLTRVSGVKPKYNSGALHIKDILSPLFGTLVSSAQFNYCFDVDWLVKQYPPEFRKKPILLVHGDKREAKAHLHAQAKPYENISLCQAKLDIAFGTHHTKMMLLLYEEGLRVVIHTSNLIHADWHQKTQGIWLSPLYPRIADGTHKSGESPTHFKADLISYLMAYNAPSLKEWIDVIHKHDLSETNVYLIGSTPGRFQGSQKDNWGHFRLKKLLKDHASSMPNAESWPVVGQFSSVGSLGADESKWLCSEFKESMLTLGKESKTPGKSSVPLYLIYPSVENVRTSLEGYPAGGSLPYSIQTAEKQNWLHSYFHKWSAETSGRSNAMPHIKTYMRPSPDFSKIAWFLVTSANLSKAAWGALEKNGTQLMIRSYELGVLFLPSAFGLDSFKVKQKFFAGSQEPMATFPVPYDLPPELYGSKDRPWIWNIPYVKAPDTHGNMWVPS
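Recombinant human Tdp1 (E. coli-expressed, 1 nM final) preincubated with compounds 15 min at room temperature, then 5'-biotin/3'-phosphotyrosine-FITC DNA substrate (15 nM final) added for 5 min. AlphaScreen beads (10 ug/ml final) added 10 min; cleavage lowers signal.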
TDP1 cell noCPT – qHTS for Inhibitors of human tyrosyl-DNA phosphodiesterase 1 (TDP1): qHTS in cells in absence of CPT. AID 686978, 2013. DT40 Tdp1-/- hTDP1 cells, no CPT, ATP luminescence, 48 h. Potency, µM (titrated, usually from 46.2 µM), most hits filed as inhibitors. 15% of 420,000 active; further: nearly all actives have a fitted effect of over 55% in size
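Growth kinetics read by CellTiter-Glo luminescence after ≥48 hr at 37 °C. Cells: DT40 Tdp1-/- stably carrying human TDP1, 400 per well, compound exposure in the absence of CPT (DMSO vehicle).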
TDP1 cell CPT – growth inhibition of DT40 Tdp1-/-;hTDP1 cells with camptothecin (screen for TDP1 inhibitors); chicken DT40 Tdp1-/-;hTDP1 cells + 20 nM CPT, ATP luminescence, 48 h; Potency, µM (highest dose often 46.2 µM), most hits filed as inhibitors; 12% of 420,000 active; further: nearly all actives have a fitted effect of over 55% in size
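Chicken DT40 Tdp1-/- cells complemented with human TDP1, 400 cells/well, exposed to compounds plus 20 nM camptothecin for at least 48 h at 37 C; viability read as ATP content by CellTiter-Glo luminescence.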
IL1B secr inh – blocks inflammasome-driven IL-1 beta release; activity change, % at 57.5 µM; THP-1 LPS/ATP IL-1B secretion, AlphaLISA, 16 h; stronger effect = lower value; 4.7% of 360,000 active; in the data active means activity change below about -50%; inconclusive means mostly about -30% to -49%
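Secreted IL-1B measured by AlphaLISA bead assay after 16 h compound exposure of THP-1 cells; compounds (final up to 57.5 uM) added 1 h before LPS (250 ng/mL) and ATP (1.25 mM) stimulation; lower signal means less secretion.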
ELG1 repair inh – inhibitors of ELG1-dependent DNA repair in HEK293T cells. HEK293T ELG1-luciferase reporter, luminescence, 16 h; DNA damage induced by 5-fluorouridine. Potency, µM (doses to about 46.1 µM), usual class: inhibitors. 2.3% of 330,000 active. AID 504467; further: nearly all actives have a fitted effect of over 55% in size
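In this reporter screen, reduction of luminescence relative to DMSO vehicle indicated activity. Compounds and 5-fluorouridine were added together to 2,000 cells per well, incubated for 16 hr at 37 °C, then developed with ONE-Glo.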
Giardia killer – Giardia lamblia killing | Giardia lamblia trophozoite viability | activity change, % at 7.66 µM, hits read low | 0.15% of 340,000 active | AID 540267; in the data active means activity change below about -80%; inconclusive means between about -30% and that limit;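 further: parasites exposed to compound for two days anaerobically before the ATP read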
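Killing of trophozoites was scored by loss of ATP luminescence after a 48 hrs anaerobic exposure to compounds at 37 deg C, using 100 cells per well.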
A number is an active result; n = inactive; u = inconclusive; x = no result given; ! = not confirmed by another sample; [ ] = remark or other dose. Unless noted, the call rests on the fitted dose curve; in most records, active means well fitted curve in the direction sought with a large enough effect; inconclusive means small, poorly fitted or top-dose-only effect, or another doubt; inactive means no such curve, though single readings can be large; an effect the other way counts as inactive or inconclusive.

SMILES | TDP1 block | TDP1 cell noCPT | TDP1 cell CPT | IL1B secr inh | ELG1 repair inh | Giardia killer
COc1cc2ccccc2cc1C(=O)Nc1cc(C)ccn1 | n | u | u | -57 | u | n
CCOc1ccc(/C=C/C2=CC(C)(C)NC(=S)N2)cc1 | n | u | 14.6µM | n | u | n
Cc1cc2c(cc1C)CSC(c1c(O)ccc3ccccc13)SC2 | n | u | u | -78 | u | n
CC1CCN(S(=O)(=O)c2ccc3c(c2)N(CC(=O)NCCCN2CCCC(C)C2)C(=O)CS3)CC1 (stereo not given) | n | 15µM! | 15µM! | n | u | n
Cc1cc(C)n2nc(SCC(=O)Nc3ccccc3C)nc2n1 | n | n | n | n | n | n
OCCN1CCN(CCC=C2c3ccccc3Sc3ccc(Cl)cc32)CC1 | n | x | x | x | x | x
COc1ccc(NC(=O)c2cc([N+](=O)[O-])ccc2O)cc1 | n | 5.8µM | 8.2µM | n | u | -89
CCn1c(=O)n(-c2ccc(C)c(F)c2)c(=O)c2sc3ccccc3c21 | n | u | n | x | x | x
CC(=O)C1=C(C)N2CCN=C2S1 | x | n | n | n | n | n
O=S(=O)(c1ccccc1)N1CCN(C(c2ccccc2)c2ccc(OC(F)(F)F)cc2)CC1 (stereo not given) | x | u | u | n | n | n
Cc1csc(NC(=O)c2cc(-c3ccccc3)nc3ccccc23)n1 | n | 15µM | u | x | u | n
CC1CCc2c(sc3ncn4c(SCC(=O)NCc5ccco5)nnc4c23)C1 (stereo not given) | n | 21µM | u | n | n | n
CCCNC(=O)C1(C)CCN(C(=O)c2ccc3c(c2)CCO3)C1 (stereo not given) | x | n | u | n | x | x
CC1(c2ccc(Cl)cc2)NC(=O)N(CC(=O)Nc2ccc(N3CCCCC3)cc2)C1=O (stereo not given) | n[0.505 µM] | n | u | n | n | n
CN1CCN(S(=O)(=O)c2cccc(C(=O)Nc3ccc(Br)cc3Br)c2)CC1 | x | u | u | n | x | n
Cc1ccc(OC(=O)CCc2c(C)nc3ncnn3c2C)cc1 | n | n | n | n | n | n
Cc1cccc2cc(CN(CCN(C)C)C(=S)Nc3ccccc3)c(=O)[nH]c12 | n | u | n | n | n | n
COc1cc(NC(=O)CSCc2cnn(-c3ccccc3)c2-n2cccc2)cc(OC)c1 | n | 15µM | u | n | u | n
COCCCNc1nc(-c2ccc(Cl)cc2)nc2ccccc12 | n | u | u | u | u | n
CCc1noc(C)c1C(=O)N1CCN(c2cccc(C)c2C)CC1 | n | 15µM | u | n | n | n
CC(=O)c1ccc(S(=O)(=O)NCCC(=O)NC2CCN(Cc3ccccc3)CC2)cc1 | n | u | n | -87.1 | n | n
COc1ccc(CCNS(=O)(=O)c2cccc(C(=O)O)c2)cc1OC | n | 16.4µM | 20.6µM | n | n | n
O=C(Nc1ccc(Cl)c(C(F)(F)F)c1)C1Cc2c(-c3ccc4c(c3)OCO4)ccnc2O1 (stereo not given) | x | u | 23µM | n | x | x
COc1cc(-c2cc(O)c(-c3ccc4ccccc4n3)c(=O)[nH]2)cc(OC)c1OC | x | 15µM | u | n | x | n
Cc1[nH]n(-c2cccc(Cl)c2)c(=O)c1-c1ccccc1 | n | u | n | n | n | n
SMILES | TDP1 block | TDP1 cell noCPT | TDP1 cell CPT | IL1B secr inh | ELG1 repair inh | Giardia killer
O=C(COc1ccc(/C=N/NC(=O)c2cc3ccccc3o2)cc1Br)Nc1ccccc1 | n | 18µM | 18µM | -117 | u | n
CCOC(=O)c1c(C)oc2ncnc(NCCCN3CCN(c4cc(C)ccc4C)CC3)c12 | n | 4.61µM | 7.31µM | x | x | x
S=C(NCc1ccncc1)Nc1ccc(Cl)c(Cl)c1 | n | u | u | -61 | n | n
Cc1[nH][nH]c(=O)c1C(c1c(C)[nH][nH]c1=O)c1cn(Cc2cccc3ccccc23)c2ccccc12 | n | 7.31µM | 8.2µM | n | n | n
COc1ccc(-c2c(C#N)c(N)nc3sc(C(=O)c4ccccc4)c(N)c23)cc1 | n | 23µM | u | n | u | n
COc1ccc(C(CNC(=O)c2cc3ccccc3o2)N2CCCC2)cc1 (stereo not given) | n | u | u | n | n | n
Cc1sc(NC(=S)NC(=O)C2CCCCC2)c(C(N)=O)c1C | n | n | n | n | u | n
CCn1c2ccccc2c2cc(/C=N/NC(=O)c3cc(O)cc(O)c3)ccc21 | n | u | n | -106 | u | n
COc1ccc(-c2cc(C(F)(F)F)nc(SCCC(=O)Nc3ccccc3F)n2)cc1 | n | x | x | x | x | x
CCC(C)Sc1ccc(-c2nc3cc(C)ccn3c2NC2CCCCC2)cc1 (stereo not given) | n | 15µM | 23µM | -66! | n | n
O=C1c2ccccc2N2C(=O)c3ccccc3C2N1Cc1ccco1 (stereo not given) | n | 18.4µM | 23.1µM | u | u | n
Cc1cccc(NC(=O)[C@H](Cc2ccccc2)NC(=O)[C@@H]2Cc3ccccc3CN2)c1 | n | n | n | n | u | n
Cc1oc2cc(O)cc(C)c2c(=O)c1-c1cnn(-c2ccccc2)c1 | n | u | u | n | n | n
COc1cccc2sc3ccc(NCc4ccc5c(c4)OCO5)cc3c(=O)c12 | x | u | u | n | n | n
COc1ccc(Cc2nnc(NC(=O)c3cc(OC)c(OC)c(OC)c3)s2)cc1 | x | u | u | n | n | n
CCc1nc(N2CCCC(C)C2)c2oc3ccccc3c2n1 (stereo not given) | n | u | u | n | u | n
COc1ccc(C(=O)N[C@H](C(=O)NCc2cccs2)C(C)C)cc1 | n | n | n | n | n | n
COc1ccc(Cc2nnc(SCC(=O)Nc3c(C)cccc3C)[nH]c2=O)cc1 | n | 9.2µM | u | n | n | n
N#Cc1nc(-c2ccccc2Cl)oc1N1CCOCC1 | n | u | u | n | n | n
Clc1ccccc1C(c1ccccc1)(c1ccccc1)n1ccnc1 | n | 10µM | 8.1µM | n | n | n
O=C(Nc1ccc2oc(-c3cccnc3)nc2c1)c1cccnc1 | n | u | n | n | n | n
CCOc1cc(C(=O)Nc2ccc3nc(N4CCN(C)CC4)cc(C)c3c2)cc(OCC)c1OCC | n | 4.6µM | 18µM | x | x | x
O=C(Nc1ccc(Br)cc1)C1CCCN(S(=O)(=O)c2cccnc2)C1 (stereo not given) | n | 26µM | 23µM | n | u | n
COC(=O)[C@]1(CC(C)C)N[C@H](c2ccc(-c3cccc(Cl)c3)cc2)[C@@H]2C(=O)N(C)C(=O)[C@@H]21 | n | 26µM | 13µM | u | n | u
CC(C)COc1cccc(C(=O)Nc2ccc(CN3CCOCC3)cc2)c1 | x | u | 23µM | -82 | u | n
Cc1ccc(/C=N/NC(=S)N2CCOCC2)cc1 | n | n | n | n | u | n
CC1CN(C(=O)c2cccc(COc3ccc(Br)cc3)c2)CC(C)O1 (stereo not given) | n | 13µM | 21µM | n | u | n
COc1cc2c(C(=O)N3CCN(c4cccc(Cl)c4)CC3)cn(C)c(=O)c2cc1OC | n | 3.7µM | 5.2µM | n | u | n
